# PubChem BioAssay AID1159580 (chemical genetic matrix, 2015)
# In all, about 5,500 compounds went through this assay and about 2,000 (36%) were called active. Not shown: some 18% with an inconclusive outcome. The list shows a part of the results. A number with no mark means an inactive call. Rule as the data show it: active = normalized growth mostly below about 0.91 (no sharp cut-off); inconclusive = no clear call, values can overlap the other calls; inactive = mostly above about 0.92.
# Assay: chemical genetic growth profiling, strain panel (AID 1159580);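 also: tested at 20 µM; growth read once vehicle control cultures reached saturation at 30 °C; 1 = growth at the plate median or of vehicle wells; lower values mean less growth of the strain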
# Conditions: S. cerevisiae deletion strains, growth OD
smiles,measurement,setting,value
NC(=NC(=O)c1ccc(Cl)cc1)c1cccs1,normalized growth,"locus YAR019C, strain CDC15, hits give low values",0.944
same,normalized growth,"locus YBL105C, strain PKC1, hits give low values",0.964
same,normalized growth,"locus YBR135W, strain CKS1, hits give low values",0.95
same,normalized growth,"locus YBR136W, strain MEC1, hits give low values",0.949
same,normalized growth,"locus YBR160W, strain CDC28, hits give low values",0.951
same,normalized growth,"locus YDL017W, strain CDC7, hits give low values",0.964
same,normalized growth,"locus YDL028C, strain MPS1, hits give low values",0.933
same,normalized growth,"locus YDL101C, strain DUN1, hits give low values",0.969
same,normalized growth,"locus YDL108W, strain KIN28, hits give low values",0.946
same,normalized growth,"locus YDL132W, strain cdc53, hits give low values",0.951
same,normalized growth,"locus YDL214C, strain PRR2, hits give low values",0.8
same,normalized growth,"locus YDR052C, strain DBF4, hits give low values",0.96
same,normalized growth,"locus YDR054C, strain cdc34, hits give low values",0.951
same,normalized growth,"locus YDR226W, strain ADK1, hits give low values",0.951
same,normalized growth,"locus YDR477W, strain SNF1, hits give low values",0.828
same,normalized growth,"locus YER123W, strain YCK3, hits give low values",0.81
same,normalized growth,"locus YER133W, strain GLC7, hits give low values",0.775
same,normalized growth,"locus YFL009W, strain cdc4, hits give low values",0.954
same,normalized growth,"locus YFL029C, strain CAK1, hits give low values",0.949
same,normalized growth,"locus YFR003C, strain YPI1, hits give low values",0.959
same,normalized growth,"locus YFR019W, strain FAB1, hits give low values",0.938
same,normalized growth,"locus YFR028C, strain CDC14, hits give low values",0.948
same,normalized growth,"locus YGR040W, strain KSS1, hits give low values",0.833
same,normalized growth,"locus YGR052W, strain FMP48, hits give low values",0.794
same,normalized growth,"locus YGR092W, strain DBF2, hits give low values",0.533
same,normalized growth,"locus YHR030C, strain SLT2, hits give low values",0.902
same,normalized growth,"locus YHR079C, strain IRE1, hits give low values",0.698
same,normalized growth,"locus YHR082C, strain KSP1, hits give low values",0.934
same,normalized growth,"locus YHR205W, strain SCH9, hits give low values",0.798
same,normalized growth,"locus YIL147C, strain SLN1, hits give low values",0.956
same,normalized growth,"locus YJL095W, strain BCK1, hits give low values",0.795
same,normalized growth,"locus YJL128C, strain PBS2, hits give low values",0.921
same,normalized growth,"locus YJL157C, strain FAR1, hits give low values",0.833
same,normalized growth,"locus YJR016C, strain ILV3, hits give low values",0.957
same,normalized growth,"locus YJR066W, strain TOR1 (second series), hits give low values",0.904
same,normalized growth,"locus YJR066W, strain TOR1, hits give low values",0.884
same,normalized growth,"locus YKL048C, strain ELM1, hits give low values",0.901
same,normalized growth,"locus YKL067W, strain YNK1, hits give low values",0.824
same,normalized growth,"locus YKL101W, strain HSL1, hits give low values",0.877
same,normalized growth,"locus YKL193C, strain SDS22, hits give low values",0.942
same,normalized growth,"locus YKL203C, strain TOR2, hits give low values",0.9
same,normalized growth,"locus YLR113W, strain HOG1, hits give low values",0.607 (active)
same,normalized growth,"locus YLR133W, strain CKI1, hits give low values",0.83
same,normalized growth,"locus YLR403W, strain SFP1, hits give low values",0.789
same,normalized growth,"locus YML070W, strain DAK1, hits give low values",0.774
same,normalized growth,"locus YMR001C, strain CDC5, hits give low values",0.948
same,normalized growth,"locus YMR205C, strain PFK2 (second series), hits give low values",0.836
same,normalized growth,"locus YMR277W, strain FCP1, hits give low values",0.942
same,normalized growth,"locus YNL006W, strain LST8, hits give low values",0.97
same,normalized growth,"locus YNL020C, strain ARK1, hits give low values",0.821
same,normalized growth,"locus YNL161W, strain CBK1, hits give low values",0.95
same,normalized growth,"locus YNL183C, strain NPR1, hits give low values",0.721
same,normalized growth,"locus YNL207W, strain RIO2, hits give low values",0.949
same,normalized growth,"locus YNL222W, strain SSU72, hits give low values",0.957
same,normalized growth,"locus YNL307C, strain MCK1 (second series), hits give low values",0.82
same,normalized growth,"locus YOL078W, strain AVO1, hits give low values",0.944
same,normalized growth,"locus YOL136C, strain PFK27, hits give low values",0.774
same,normalized growth,"locus YOR061W, strain CKA2, hits give low values",0.82
same,normalized growth,"locus YOR119C, strain RIO1, hits give low values",0.834
same,normalized growth,"locus YOR231W, strain MKK1, hits give low values",0.734
same,normalized growth,"locus YOR329C, strain SCD5, hits give low values",0.949
same,normalized growth,"locus YPL031C, strain PHO85, hits give low values",0.8
same,normalized growth,"locus YPL153C, strain RAD53, hits give low values",0.844
same,normalized growth,"locus YPL204W, strain HRR25, hits give low values",0.806
same,normalized growth,"locus YPL209C, strain IPL1, hits give low values",0.955
same,normalized growth,"locus YPL256C, strain CLN2, hits give low values",0.67 (active)
same,normalized growth,"locus YPR025C, strain CCL1, hits give low values",0.953
same,normalized growth,"locus YPR106W, strain ISR1, hits give low values",0.932
same,normalized growth,"locus YPR111W, strain DBF20, hits give low values",0.915
same,normalized growth,"strain NNK1, hits give low values",0.932
same,normalized growth,"strain TSCII, hits give low values",0.939
